For 13 compounds, growth results are on record in PubChem BioAssay (NCI).

Test systems include SR leukemia; RPMI-8226 leukemia; OVCAR-8 ovarian; OVCAR-5 ovarian; OVCAR-4 ovarian; SK-OV-3 ovarian; IGROV1 ovarian; OVCAR-3 ovarian; HS 578T breast; NCI/ADR-RES ovarian.
Common to all, as to experiment: NCI-60 one-dose screen, 48 h (100 = growth as untreated, 0 = no growth, -100 = all killed)
Common to all, as to settings: 10 µM unless noted

Each structure is given as a SMILES string. This is part of a sample that, as a whole, favours compounds with a hit. Of some 83,000 tested, about 20% had one in any assay.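 How to read the values: 0–100, growth inhibition (40 = 60% inhibited); 0, no net growth; -100 to 0, cell death (-40 = 40% of starting cells died; -100 = all dead).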 A number with no mark means an inactive call. Calls of active or inactive are those of the source. How the source made its calls: active means growth percent below 10; inactive means the rest.

As to `C#CCn1cc(C=C2C(=O)NC(=S)NC2=O)c2cc(Cl)ccc21`, the growth in the test with SR leukemia is 4.92% (active); with RPMI-8226 leukemia, -14.9% (active); with OVCAR-8 ovarian, 12.1%; in the test on OVCAR-5 ovarian, 56.9%; in the test with OVCAR-4 ovarian, 56.1%; with SK-OV-3 ovarian, 81.7%. For the same compound, the growth in the test on IGROV1 ovarian is -40.6% (active); with OVCAR-3 ovarian, -36.4% (active); in the test on HS 578T breast it was -0.874% (active); in the test with NCI/ADR-RES ovarian it was 19.5%.
Regarding `CN1CCN(c2cnc(C(=O)Nc3cc(F)cc4cccnc34)cn2)CC1`, the growth in the test on SR leukemia is 24.5%; in the test on RPMI-8226 leukemia, 49.2%; in the test on OVCAR-8 ovarian, 63.8%; in the test on OVCAR-5 ovarian, 62.7%; with OVCAR-4 ovarian, 8.94% (active); with SK-OV-3 ovarian, 96.9%. The growth was 8.45% (active) with IGROV1 ovarian, 9.25% (active) with OVCAR-3 ovarian, 69.2% in the test with HS 578T breast and 56.5% in the test on NCI/ADR-RES ovarian.
Take `CC(=O)NCCCS(=O)(=O)O`: the growth was 101% in the test with SR leukemia; 113% in the test with RPMI-8226 leukemia; 104% in the test on OVCAR-8 ovarian; 100% in the test on OVCAR-5 ovarian; 107% in the test with OVCAR-4 ovarian; 103% in the test with SK-OV-3 ovarian. Besides, the growth is 108% in the test with IGROV1 ovarian, 108% in the test on OVCAR-3 ovarian, 83.4% in the test on HS 578T breast and 101% in the test on NCI/ADR-RES ovarian.
On to `O=C1NC(=S)NC(=O)C1=Cc1cn(Cc2ccccn2)c2ccccc12`, for which the growth was 13.1% with SR leukemia; 91.2% in the test on RPMI-8226 leukemia; 51.7% in the test with OVCAR-8 ovarian; -4.45% (active) with OVCAR-5 ovarian; 80.8% in the test on OVCAR-4 ovarian; 85.5% in the test on SK-OV-3 ovarian. Besides, the growth in the test on IGROV1 ovarian was 11.3%; in the test on OVCAR-3 ovarian, 33.5%; in the test with HS 578T breast, 81.9%; in the test on NCI/ADR-RES ovarian, 85.1%.
In the case of `C=C1C(=O)O[C@H]2[C@H]1CC/C(COC(=O)/C=C/c1c[nH]c3ccccc13)=C\CC[C@@]1(C)O[C@@H]21`, the growth in the test on SR leukemia was -19.7% (active); in the test on RPMI-8226 leukemia it was -34.3% (active); in the test on OVCAR-8 ovarian, -34.4% (active); with OVCAR-5 ovarian it was -42.1% (active); in the test on OVCAR-4 ovarian, -91.9% (active); in the test on SK-OV-3 ovarian, 50.8%. The growth was -69.7% (active) in the test with IGROV1 ovarian, -91.5% (active) in the test on OVCAR-3 ovarian, -6.76% (active) with HS 578T breast and -26.9% (active) in the test with NCI/ADR-RES ovarian.
Turning to `COc1ccc(/C=C/c2n[nH]c3ccc(N4CCOC4=O)cc23)cc1`, the growth in the test with SR leukemia is 2.85% (active); with RPMI-8226 leukemia, -14.9% (active); in the test with OVCAR-8 ovarian, 19.3%; in the test on OVCAR-5 ovarian, 14.1%; in the test on OVCAR-4 ovarian, 40%; with SK-OV-3 ovarian, 25.2%. Also, the growth in the test with IGROV1 ovarian was 8.62% (active); in the test on OVCAR-3 ovarian, 4.56% (active); in the test with HS 578T breast, 2.93% (active); in the test with NCI/ADR-RES ovarian, 15.6%.
As for `CC(=O)N1c2ccccc2NC2=C(C(=O)N(Cc3ccccc3)C2(C)C)C1c1ccco1` (stereo not given), the growth is 23.3% in the test with SR leukemia; 23.4% in the test on RPMI-8226 leukemia; 26.1% in the test on OVCAR-8 ovarian; 25.9% in the test on OVCAR-5 ovarian; 48.8% in the test with OVCAR-4 ovarian; 22.7% in the test on SK-OV-3 ovarian. Moreover, the growth is 26.8% in the test with IGROV1 ovarian, -7.66% (active) in the test with OVCAR-3 ovarian, 10.7% with HS 578T breast and 82.9% in the test with NCI/ADR-RES ovarian.
On to `COc1ccc(-c2nc(SCC(C)C)nc(N/N=C(/C)c3ccc(OC)c(OC)c3)c2C#N)cc1`, for which the growth with SR leukemia was 70.9%; in the test on RPMI-8226 leukemia it was 71.3%; in the test on OVCAR-8 ovarian, 93.4%; with OVCAR-5 ovarian it was 81.7%; in the test with OVCAR-4 ovarian it was 86.3%; with SK-OV-3 ovarian, 93.3%. Further, the growth in the test with IGROV1 ovarian was 78.8%; in the test on OVCAR-3 ovarian, 79.7%; with HS 578T breast it was 76%; with NCI/ADR-RES ovarian, 90.2%.
Take `COc1cc2nc(-c3ccc(C(F)(F)F)cc3)cc(OCCN3CCCC3)c2cc1OC`: the growth with SR leukemia was 29.9%; in the test on RPMI-8226 leukemia it was 55.9%; with OVCAR-8 ovarian, 91%; with OVCAR-5 ovarian, 67.6%; in the test on OVCAR-4 ovarian, 94.9%; in the test with SK-OV-3 ovarian, 86.3%. Besides, the growth in the test on IGROV1 ovarian was 60.9%; in the test on OVCAR-3 ovarian, 97.3%; with HS 578T breast, 79.8%; in the test on NCI/ADR-RES ovarian it was 72.9%.
Regarding `COc1ccc2nc(N=Nc3c(O)ccc4ccccc34)sc2c1`, the growth is 16.6% in the test on SR leukemia; 38.1% in the test with RPMI-8226 leukemia; 24.3% in the test with OVCAR-8 ovarian; 55.3% in the test with OVCAR-5 ovarian; 28.3% in the test with OVCAR-4 ovarian; 38.2% in the test on SK-OV-3 ovarian. Moreover, the growth in the test with IGROV1 ovarian was 22.4%; in the test with OVCAR-3 ovarian, 34.9%; with HS 578T breast, 83%; with NCI/ADR-RES ovarian it was 9.35% (active).
As to `CC(C)Sc1nc(NN)c(C#N)c(-c2ccccc2)n1`, the growth was 109% with SR leukemia; 100% in the test on RPMI-8226 leukemia; 96.6% in the test with OVCAR-8 ovarian; 92.8% in the test on OVCAR-5 ovarian; 94.5% with OVCAR-4 ovarian; 108% in the test with SK-OV-3 ovarian. Also, the growth is 86.3% in the test on IGROV1 ovarian, 100% in the test on OVCAR-3 ovarian, 93.6% in the test with HS 578T breast and 99.8% with NCI/ADR-RES ovarian.
For `COc1ccc(-c2nc(N/N=C/c3ccco3)nc(N3CCOCC3)c2C#N)cc1`, the growth in the test on SR leukemia was 60.2%; with RPMI-8226 leukemia it was 64%; in the test on OVCAR-8 ovarian, 88.6%; in the test with OVCAR-5 ovarian, 89.6%; in the test with OVCAR-4 ovarian, 78%; with SK-OV-3 ovarian it was 64.6%. For the same compound, the growth is 37.3% with IGROV1 ovarian, 70.2% in the test on OVCAR-3 ovarian, 80.6% in the test on HS 578T breast and 86.4% in the test on NCI/ADR-RES ovarian.
With `O=C(NCCN1CCOCC1)OCc1nc2nc(Cl)nc(N3CCOCC3)c2[nH]1`, the growth with SR leukemia is -0.969% (active); with RPMI-8226 leukemia, 8.39% (active); in the test with OVCAR-8 ovarian, 7.4% (active); in the test with OVCAR-5 ovarian it was 93.3%; in the test on OVCAR-4 ovarian, 45.7%; with SK-OV-3 ovarian, 30.7%. For the same compound, the growth in the test with IGROV1 ovarian is 17.6%; in the test on OVCAR-3 ovarian it was -2.86% (active); in the test on HS 578T breast, 14.3%; in the test on NCI/ADR-RES ovarian it was 6.61% (active).
